RecA intein inh = inhibitors of M. tuberculosis RecA intein splicing; P9WHJ3; cell-free RecA intein splicing, fluorescence; inhibition, % (test concentration not listed); 0.75% of 290,000 active; AID 2221; in the data active = inhibition above about 30%; inconclusive = no clear call, values can overlap the other calls
Target sequence (P9WHJ3 whole entry, looked up): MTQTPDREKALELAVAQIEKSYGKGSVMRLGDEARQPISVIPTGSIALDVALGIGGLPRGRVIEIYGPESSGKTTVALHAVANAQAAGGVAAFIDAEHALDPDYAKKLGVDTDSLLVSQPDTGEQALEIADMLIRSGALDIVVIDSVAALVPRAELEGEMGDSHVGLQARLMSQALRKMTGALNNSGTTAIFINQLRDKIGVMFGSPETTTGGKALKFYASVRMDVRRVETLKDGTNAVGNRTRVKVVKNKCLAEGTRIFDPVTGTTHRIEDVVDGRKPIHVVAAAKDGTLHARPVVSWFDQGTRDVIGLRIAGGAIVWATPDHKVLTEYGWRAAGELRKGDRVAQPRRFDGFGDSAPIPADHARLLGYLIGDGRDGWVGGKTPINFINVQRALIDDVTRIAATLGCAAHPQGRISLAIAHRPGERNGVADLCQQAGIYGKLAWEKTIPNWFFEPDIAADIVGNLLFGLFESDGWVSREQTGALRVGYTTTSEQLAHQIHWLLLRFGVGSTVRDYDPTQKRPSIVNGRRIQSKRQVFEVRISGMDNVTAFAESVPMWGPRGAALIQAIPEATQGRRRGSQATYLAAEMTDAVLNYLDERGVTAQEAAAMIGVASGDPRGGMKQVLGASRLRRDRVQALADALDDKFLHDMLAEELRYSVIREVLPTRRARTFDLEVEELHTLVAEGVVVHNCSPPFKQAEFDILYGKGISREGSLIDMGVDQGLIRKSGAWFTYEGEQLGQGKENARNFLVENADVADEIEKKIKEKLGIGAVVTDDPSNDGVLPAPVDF
PrP 5UTR inh = suppresses PrP 5' UTR mRNA reporter expression; 0.35% of 340,000 active; inhibition, % (no concentration beside the values); cell-based PrP 5' UTR mRNA reporter, plate reader; in the data active = inhibition above about 52%
PfHsp40 rescue = restores yeast growth despite PfHsp40 toxicity. S. cerevisiae expressing PfHsp40, growth rescue, ATP luminescence. growth rescue, % at 12.5 µM. 0.68% of 340,000 active. AID 504582; in the data active = growth rescue above about 28%, passing the limit was not always enough; inconclusive = no clear call, values can overlap the other calls;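 also: yeast W303a lacking pdr1 and pdr3 grown in galactose medium; growth measured after three days at 30 °C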
PriA SSB inh = blocks PriA binding to SSB C-terminal tail. AlphaScreen SSBct-PriA binding, biotinylated peptide. inhibition, % at 33 µM. 0.6% of 430,000 active. AID 1272365; in the data active = inhibition mostly above about 37%, no sharp cut-off; inactive = mostly below about 20%
BJeLR viability = BJeLR cell viability loss; BJeLR (HRASV12) viability, CellTiter-Glo ATP luminescence, 48 h; inhibition, % (concentration not given with the values); 0.17% of 300,000 active; in the data active = inhibition above about 50%; inconclusive = no clear call, values can overlap the other calls
PrPC surface inh = inhibitors of human cell surface prion protein PrPC; inhibition, % at 13.8 µM; TR-FRET read-out; P04156; 0.43% of 370,000 active; AID 720596; in the data active = inhibition above about 24%
GFP chromo cs = counter-screen GFP chromophore formation inhibition. shares compounds with RecA intein inh. cell-free GFP chromophore formation, fluorescence. EC50, µM. 83% of 2,100 active. AID 434968; call rule not given here
Large screens that a line does not name were inactive (follow-up assays come after a bar, where shown). Sampled rows, rich in hits. Any-hit rate of the full collection: about 1.9%.

O=C(Nc1nc(-c2ccccn2)cs1)c1ccc(Cl)c([N+](=O)[O-])c1	none (no result: RecA intein inh, PrP 5UTR inh, PfHsp40 rescue, BJeLR viability, PrPC surface inh)
CO[C@@H](CNC(=O)c1cccc(Br)c1)c1ccsc1	none (no result: RecA intein inh, PrP 5UTR inh, PfHsp40 rescue, BJeLR viability, PrPC surface inh)
Cc1[nH]n(-c2ccccc2)c(=O)c1C(C[N+](=O)[O-])c1ccc(Br)cc1 (stereo unspecified)	RecA intein inh 76.7 | GFP chromo cs 17.2
O=C1C(Cl)=C(N2CCCCC2)C(=O)C(Cl)=C1c1cnc(N2CCCCC2)s1	RecA intein inh 34.9 (no result: PrPC surface inh) | GFP chromo cs 0.45
Cn1cc(S(=O)(=O)N2CCCN(C(=O)CSc3ccc(F)cc3)CC2)cn1	none (no result: RecA intein inh, PrP 5UTR inh, PfHsp40 rescue, BJeLR viability, PrPC surface inh)
Cc1nc2nc(-c3cc(Cl)ccc3O)cc(C(=O)O)c2[nH]1	none (no result: RecA intein inh, PrP 5UTR inh, PfHsp40 rescue, BJeLR viability, PrPC surface inh)
c1ccc(NC(c2ccccc2)c2ccncc2)cc1 (stereo unspecified)	none
COc1cccc(C(C[N+](=O)[O-])c2c(C)[nH]n(-c3ccccc3)c2=O)c1 (stereo unspecified)	RecA intein inh 95.6 | GFP chromo cs 27
CC(C)C(=O)N1CCN(c2nc(-c3ccccc3)c3c(c2C#N)CCCC3)CC1	RecA intein inh 31.0 | GFP chromo cs inactive
CCCCOc1ccc(C(=O)NCC(OC)c2ccccc2C)cc1 (stereo unspecified)	none (no result: RecA intein inh, PrP 5UTR inh, PfHsp40 rescue, BJeLR viability, PrPC surface inh)
COc1ccc(OC)c(C2C(C#N)=C(N)Oc3c2c(C)nn3-c2cccc(Cl)c2)c1 (stereo unspecified)	RecA intein inh 37.4 | GFP chromo cs 37.8
CCc1ccc(S(=O)(=O)/N=C2\C=CC(=O)c3ccccc32)cc1	RecA intein inh 93.4 (no result: PrP 5UTR inh, PfHsp40 rescue, PriA SSB inh, BJeLR viability, PrPC surface inh) | GFP chromo cs 1.66
CCSc1cc(C2C(C#N)=C(N)Oc3n[nH]c(C)c32)c(C)o1 (stereo unspecified)	RecA intein inh 76.7 | GFP chromo cs 14.7
Cc1cc2ncccc2[nH]c1=O	none (no result: RecA intein inh, PrP 5UTR inh, PfHsp40 rescue, BJeLR viability, PrPC surface inh)
Cc1[nH]nc2c1C(c1cn[nH]c1-c1ccc(F)cc1)C(C#N)=C(N)O2 (stereo unspecified)	RecA intein inh 65 | GFP chromo cs 18
O=C(c1ccc(CS(=O)(=O)c2ccc(Br)cc2)o1)N1CCOCC1	none
Cc1ccc(-c2noc(-c3ccccc3C(=O)N3CCOCC3)n2)cc1	none (no result: PrP 5UTR inh) | GFP chromo cs inactive
CCOC(=O)c1ccc(S(=O)(=O)Nc2ccc3nc(C)n(-c4ccc(OC)cc4)c(=O)c3c2)cc1	none (no result: RecA intein inh, PrP 5UTR inh, PfHsp40 rescue, BJeLR viability, PrPC surface inh)
Cc1ccc(-c2[nH]nc3c2C(C)C(C#N)=C(N)O3)cc1 (stereo unspecified)	RecA intein inh 88 | GFP chromo cs 0.5
CCCCCc1cc(=O)oc2c(C(CCN3CCCC(C)C3)c3ccc(OC)cc3)c(OC)cc(OC)c12 (stereo unspecified)	RecA intein inh 37.1 | GFP chromo cs 18.4
O=S(=O)(c1cccc(C(F)(F)F)c1)N1CCN(c2ccc(Cl)c(Cl)c2)CC1	none (no result: RecA intein inh, PrP 5UTR inh, PfHsp40 rescue, BJeLR viability, PrPC surface inh)
COc1cc(C(c2c(C)[nH][nH]c2=O)c2c(C)[nH][nH]c2=O)cc(Cl)c1O	RecA intein inh 88 | GFP chromo cs 0.74
Oc1ccc(NC(=S)N=Nc2c(O)[nH]c3ccc(Br)cc23)cc1	RecA intein inh 67.5 | GFP chromo cs inactive
CCOC(=O)c1[nH]c2ccc(C)cc2c1NC(=O)CN1CCCCC1	none
Cc1cc(NC(=O)c2ccc([N+](=O)[O-])s2)n(-c2nc3c(F)cccc3s2)n1	none (no result: RecA intein inh, PrP 5UTR inh, PfHsp40 rescue, BJeLR viability, PrPC surface inh)
O=C(O)CC1S/C(=N/N=C/c2ccc(-c3ccccc3[N+](=O)[O-])o2)NC1=O (stereo unspecified)	RecA intein inh 42.7 (no result: PriA SSB inh) | GFP chromo cs 17.4
CN(C)c1ncc(C2=C(Cl)C(=O)C(N3CCCC3)=C(Cl)C2=O)s1	RecA intein inh 59.8 | GFP chromo cs 4.45
N#CC1=C(N)Oc2n[nH]c(-c3ccccc3)c2C1c1ccncc1 (stereo unspecified)	RecA intein inh 65 | GFP chromo cs 27
COc1ccc2[nH]c3c(Cl)ncnc3c2c1	RecA intein inh 76.2 | GFP chromo cs inactive
O=C(OCn1ncc(Cl)c(Cl)c1=O)c1ccc(F)cc1	RecA intein inh 75 (no result: PrP 5UTR inh, PfHsp40 rescue, PriA SSB inh, PrPC surface inh) | GFP chromo cs 8.1
O=C(CN1C(=O)S/C(=C/C=C/c2ccccc2)C1=O)Nc1ccc(C(=O)O)cc1	none
Cc1sc(NC(=O)CCl)c(C(=O)c2ccccc2)c1C	RecA intein inh 63 | GFP chromo cs 32
CCN(CC)CCNC(=O)c1ccc2c(c1NCCO)C(=O)c1ccccc1C2=O	RecA intein inh 78.4 (no result: PrP 5UTR inh, PfHsp40 rescue) | GFP chromo cs 6.89
C/C(CC(=O)Nc1cc(C)ccn1)=N\NC(=O)c1ccncc1	RecA intein inh 75.0 (no result: PriA SSB inh) | GFP chromo cs 17

Screens from PubChem BioAssay.
